Measured values taken from PubChem BioAssay.
Calls of active or inactive are those of the source.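 The calls were made as follows, unless noted: active = inhibition at or above 50% at 10 µM; inactive = inhibition below 50%.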

Molecular target: Alpha-2C adrenergic receptor (Homo sapiens) (UniProt P18825)
Test: modulators of alpha2C/GIRK thallium flux, primary screen, cell-based, HEK293 alpha2C/GIRK1/2 (AID 624;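 active = fluorescence slope after compound addition differing from the mean of all screened samples at 99.7% confidence, in either direction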;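 also: slope of fluorescence ratio to pre-addition baseline per second over 15 to 24 s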)
Conditions: thallium flux BTC fluorescence, at 10 µM, actives lie on both sides

Alpha-2C adrenergic receptor (Homo sapiens), sequence (P18825 whole entry, looked up): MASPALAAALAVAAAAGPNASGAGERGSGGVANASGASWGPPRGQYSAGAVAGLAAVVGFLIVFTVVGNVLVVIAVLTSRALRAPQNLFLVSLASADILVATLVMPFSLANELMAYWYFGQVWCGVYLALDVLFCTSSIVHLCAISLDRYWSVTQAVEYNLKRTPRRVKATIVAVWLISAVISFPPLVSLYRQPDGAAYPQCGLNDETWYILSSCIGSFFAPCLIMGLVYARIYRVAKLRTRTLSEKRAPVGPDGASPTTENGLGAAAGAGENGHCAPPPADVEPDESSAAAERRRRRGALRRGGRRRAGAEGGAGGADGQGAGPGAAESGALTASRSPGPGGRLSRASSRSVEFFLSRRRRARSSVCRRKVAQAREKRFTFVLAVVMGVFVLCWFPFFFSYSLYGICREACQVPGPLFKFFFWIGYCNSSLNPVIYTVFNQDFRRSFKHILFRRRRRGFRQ

slope, inactive:
COc1ccc(C)cc1NS(=O)(=O)c1ccc(NS(=O)(=O)c2ccc(NC(C)=O)cc2)cc1 0.00545
O=C(c1ccc(Cl)s1)N1CCN(c2nc3ccccc3s2)CC1 0.00557
CCCC(=O)Nc1cc(C)c(NC(=O)c2ccccn2)cn1 0.007
c1ccc2c(c1)CC(N1CCCCC1)c1ccccc1N2 (stereo not drawn) 0.00466
C=CCN(CC=C)C(=O)c1ccncc1 0.00479
Fc1cccc(NCc2cn3ccccc3n2)c1 0.00555
COc1ccc(S(=O)(=O)NCCC(=O)NC2CCCCCCC2)cc1 0.00674
O=C(C1CCCN(S(=O)(=O)c2cccs2)C1)N1CCc2ccccc2C1 (stereo not drawn) 0.0027
CCCCc1noc2c1/C(=N\O)CC(c1ccccc1)C2 (stereo not drawn) 0.0073
CCOC(=O)C1CN(S(=O)(=O)c2ccc(C)cc2)CCN1S(=O)(=O)c1ccc(C)cc1 (stereo not drawn) 0.00631
CCS(=O)(=O)NCCc1cc2c(OC)ccc(OC)c2[nH]c1=O 0.00489
COC(=O)C1=C(C)NC(C)=C(C(=O)OC)C1C1CC=CCC1 (stereo not drawn) 0.00547
CCOCC(=O)Nc1c(C(=O)Nc2ccc(OC)cc2OC)oc2ccccc12 0.00574
Cc1nn(Cc2ccc(C(=O)NC3CCCCC3)o2)c(C)c1Br 0.00387
O=C(C1CCN(S(=O)(=O)c2cccc3cccnc23)CC1)N1CCN(C2CCCCC2)CC1 0.00678
COc1cccc(C2CC(c3ccc(F)cc3)Nc3nc(N)nn32)c1 (stereo not drawn) 0.00747
CCSc1nnc(NC(=O)c2csc(C)c2)s1 0.00352
Cc1ccc2cc(CCNC(=O)C(C)C)c(=O)[nH]c2c1C 0.00565
COc1cccc(-c2nc(CS(=O)(=O)CC(=O)N3CCN(c4ccccn4)CC3)c(C)o2)c1 0.00682
COC(=O)CSc1ncccc1-c1nc2ccccc2[nH]1 0.00493
Cc1ccc2[nH]c(=O)c(-c3noc(-c4ccncc4)n3)cc2c1 0.0054
C/C(=N\O)C(=O)NCc1ccccn1 0.00348
CCCC(=O)Nc1ccccc1-c1nnn(CC(=O)Nc2ccc(OCC)cc2)n1 0.00619
CSc1nnc(-c2ccc(NC(=O)CCc3ccccc3)cc2)n1C 0.00726
Cn1c(=O)c2c(nc(-n3ccnc3)n2C)n(C)c1=O 0.00573
COC(=O)c1ccccc1NC(=O)CSc1nc2c(c(=O)n(C)c(=O)n2C)n1C 0.00766
CN(C(=O)Cn1c(=O)n(CCCCC(=O)NC2CCCC2)c(=O)c2ccccc21)C1CCCCC1 0.00575
CCOC(=O)c1ccc(NC(=O)Cn2cc3c(n2)CCC(C)C3)cc1 (stereo not drawn) 0.00553
O=C(Nc1cnn(C23CC4CC(CC(C4)C2)C3)c1)c1cnn2c(C(F)(F)F)cc(-c3ccco3)nc12 0.00429
N#C/C(=C(/O)COC(=O)CCC1CCCCC1)c1nc2ccccc2[nH]1 0.0028
O=C(c1ccccc1-c1nc(-c2ccccc2)no1)N1CCCC1 0.00572
CC(=O)SCCC(=O)Nc1ccccc1 0.00709
c1ccc(Cn2ncc3c2ncn2c(-c4ccncc4)nnc32)cc1 0.00557
CCOC(=O)c1sc2nc(SCC(=O)NCc3ccco3)n(Cc3ccccc3)c(=O)c2c1C 0.00701
N#Cc1nc(-c2ccco2)oc1N1CCN(c2cccc(Cl)c2)CC1 0.00657
COc1ccc(C2(C(=O)N3CCCC3)CCOCC2)cc1OC 0.00553
O=C(O)CN1C(=O)CNC1=O 0.00529
Cc1c(Cl)cnc(NC(=O)COC(=O)C(NC(=O)c2ccco2)C(C)C)c1Cl (stereo not drawn) 0.00552
CCOc1ccc(N(CC(=O)NCc2ccco2)S(=O)(=O)c2ccc(OC)c(OC)c2)cc1 0.0072

Tested on: not listed separately
Test: inhibitors of Sendai virus-induced IRF3 signaling, primary screen, TLR/RLR signaling modifier project, cell-based, Sendai virus stimulus, luciferase, 10K MLSCN set (AID 602276);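 also: firefly luciferase from ISG56 promoter only with Renilla not read in this screen; 0% = Sendai virus plus DMSO and 100% = medium plus DMSO without virus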
Conditions: HEK293 RL24 IRF3 luciferase reporter, at 10 µM, stronger effect = higher value

inhibition, inactive:
COc1ccc(C)cc1NS(=O)(=O)c1ccc(NS(=O)(=O)c2ccc(NC(C)=O)cc2)cc1 19.9%
O=C(c1ccc(Cl)s1)N1CCN(c2nc3ccccc3s2)CC1 8.1%
CCCC(=O)Nc1cc(C)c(NC(=O)c2ccccn2)cn1 4.7%
c1ccc2c(c1)CC(N1CCCCC1)c1ccccc1N2 (stereo not drawn) 10.1%
C=CCN(CC=C)C(=O)c1ccncc1 4.76%
Fc1cccc(NCc2cn3ccccc3n2)c1 -1.05%
COc1ccc(S(=O)(=O)NCCC(=O)NC2CCCCCCC2)cc1 17.8%
O=C(C1CCCN(S(=O)(=O)c2cccs2)C1)N1CCc2ccccc2C1 (stereo not drawn) 13.1%
CCCCc1noc2c1/C(=N\O)CC(c1ccccc1)C2 (stereo not drawn) -46.5%
CCOC(=O)C1CN(S(=O)(=O)c2ccc(C)cc2)CCN1S(=O)(=O)c1ccc(C)cc1 (stereo not drawn) 8.55%
CCS(=O)(=O)NCCc1cc2c(OC)ccc(OC)c2[nH]c1=O 16.6%
COC(=O)C1=C(C)NC(C)=C(C(=O)OC)C1C1CC=CCC1 (stereo not drawn) 8.91%
CCOCC(=O)Nc1c(C(=O)Nc2ccc(OC)cc2OC)oc2ccccc12 -20.7%
Cc1nn(Cc2ccc(C(=O)NC3CCCCC3)o2)c(C)c1Br 7.39%
O=C(C1CCN(S(=O)(=O)c2cccc3cccnc23)CC1)N1CCN(C2CCCCC2)CC1 -4.22%
COc1cccc(C2CC(c3ccc(F)cc3)Nc3nc(N)nn32)c1 (stereo not drawn) -17.7%
CCSc1nnc(NC(=O)c2csc(C)c2)s1 -36.6%
Cc1ccc2cc(CCNC(=O)C(C)C)c(=O)[nH]c2c1C -6.46%
COc1cccc(-c2nc(CS(=O)(=O)CC(=O)N3CCN(c4ccccn4)CC3)c(C)o2)c1 6.91%
COC(=O)CSc1ncccc1-c1nc2ccccc2[nH]1 -16.6%
Cc1ccc2[nH]c(=O)c(-c3noc(-c4ccncc4)n3)cc2c1 8.49%
C/C(=N\O)C(=O)NCc1ccccn1 -4.43%
CCCC(=O)Nc1ccccc1-c1nnn(CC(=O)Nc2ccc(OCC)cc2)n1 12.2%
CSc1nnc(-c2ccc(NC(=O)CCc3ccccc3)cc2)n1C -3.25%
Cn1c(=O)c2c(nc(-n3ccnc3)n2C)n(C)c1=O 15.7%
COC(=O)c1ccccc1NC(=O)CSc1nc2c(c(=O)n(C)c(=O)n2C)n1C -17.1%
CN(C(=O)Cn1c(=O)n(CCCCC(=O)NC2CCCC2)c(=O)c2ccccc21)C1CCCCC1 16.4%
CCOC(=O)c1ccc(NC(=O)Cn2cc3c(n2)CCC(C)C3)cc1 (stereo not drawn) 12.5%
O=C(Nc1cnn(C23CC4CC(CC(C4)C2)C3)c1)c1cnn2c(C(F)(F)F)cc(-c3ccco3)nc12 8.99%
N#C/C(=C(/O)COC(=O)CCC1CCCCC1)c1nc2ccccc2[nH]1 16.8%
O=C(c1ccccc1-c1nc(-c2ccccc2)no1)N1CCCC1 -20.5%
CC(=O)SCCC(=O)Nc1ccccc1 20.3%
c1ccc(Cn2ncc3c2ncn2c(-c4ccncc4)nnc32)cc1 -13.1%
CCOC(=O)c1sc2nc(SCC(=O)NCc3ccco3)n(Cc3ccccc3)c(=O)c2c1C 5.1%
N#Cc1nc(-c2ccco2)oc1N1CCN(c2cccc(Cl)c2)CC1 8.62%
COc1ccc(C2(C(=O)N3CCCC3)CCOCC2)cc1OC 2.28%
O=C(O)CN1C(=O)CNC1=O 3.07%
Cc1c(Cl)cnc(NC(=O)COC(=O)C(NC(=O)c2ccco2)C(C)C)c1Cl (stereo not drawn) 6.87%
CCOc1ccc(N(CC(=O)NCc2ccco2)S(=O)(=O)c2ccc(OC)c(OC)c2)cc1 3.08%
